Where “and” joins values, the source holds several entries; their conditions need not be identical. Identical values can stand only once. Hit rate of the full screen: of about 16,000 compounds, about 4,000 (25%) were called active. Roughly 26% stayed inconclusive and do not appear here. Only a sample is shown. Unmarked numbers belong to inactive results. Calls come from the whole dose curve; as a rule, active = well fitted curve in the direction sought with a large enough effect; inconclusive = small, poorly fitted or top-dose-only effect, or effect the other way; inactive = no such curve, though single readings can be large or run the other way.

This is an account of results in PubChem BioAssay AID1851 (National Center for Advancing Translational Sciences (NCATS), 2009).
% is set by controls: 0 for no effect and ±100 for the full control effect.

The experiment deals with Cytochrome P450 2C9 (Homo sapiens) (UniProt P11712). Briefly: Cytochrome panel assay with activity outcomes. The note with it: recombinant CYP, pro-luciferin dealkylation, luminescence, p450-cyp2c9; series mostly up to 57.1 µM; activity, negative = inhibition: at the top concentration.
Cytochrome P450 2C9 (Homo sapiens), sequence (P11712 whole entry, looked up): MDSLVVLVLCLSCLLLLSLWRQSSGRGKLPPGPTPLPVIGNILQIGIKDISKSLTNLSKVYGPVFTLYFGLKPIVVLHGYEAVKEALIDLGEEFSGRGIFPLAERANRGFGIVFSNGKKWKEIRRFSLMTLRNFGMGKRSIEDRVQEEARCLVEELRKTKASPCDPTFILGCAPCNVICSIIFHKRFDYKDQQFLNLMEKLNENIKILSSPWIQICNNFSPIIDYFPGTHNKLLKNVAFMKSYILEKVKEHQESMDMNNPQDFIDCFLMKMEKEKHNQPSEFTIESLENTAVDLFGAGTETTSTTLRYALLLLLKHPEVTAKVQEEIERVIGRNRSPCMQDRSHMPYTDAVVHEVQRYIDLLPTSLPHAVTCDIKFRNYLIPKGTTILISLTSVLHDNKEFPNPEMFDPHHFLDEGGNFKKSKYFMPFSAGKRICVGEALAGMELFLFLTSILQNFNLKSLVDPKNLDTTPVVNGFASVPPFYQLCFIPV
Consider `CN(C)c1ncnc2c1ncn2CCn1cnc2c(N(C)C)ncnc21`, for which the activity, negative = inhibition is -7.75% [at 11.4 µM].
The same measure, in the same setting: the same measure for `c1cncc(CNc2ncn[nH]2)c1`: -1.61% [at 11.4 µM]; for `Oc1c(CN2CCN(c3ccccc3)CC2)cc(Br)c2cccnc12`: 7.75% [at 11.4 µM]; for `CC(=O)OC[C@@H]1O[C@@H](O/N=C2/C[C@@H](O)[C@@H](O)[C@@H]3[C@@H]4C(=O)N(C[C@@H]5CCCO5)C(=O)[C@H]4CC[C@H]23)[C@H](OC(C)=O)[C@H](OC(C)=O)[C@@H]1OC(C)=O`: 5.35% [at 11.4 µM].
On the same count and under the same terms, as for `COc1nc(Cl)nc(Cl)c1Cl` (tested in a mixture with another compound), the figure is -7.53% [at 11.4 µM].
The same measure, in the same setting: the same measure for `CC(C)(C)NC[C@H](O)c1cc(O)cc(O)c1`: -0.81% [at 25.6 µM].
Consider `N#CC(=C(/N)Sc1ccccc1N)/C(C#N)=C(/N)Sc1ccccc1N`, for which the “activity, negative = inhibition” value was 3.74%.
Regarding `CC(C)CO/N=C1/[C@H]2O[C@@H]2[C@@H](O)[C@H]2[C@H]1CCn1c(=O)n(C)c(=O)n12`, the activity, negative = inhibition was -1.24% [at 11.4 µM].
Same read-out and setting: the same measure for `Cc1noc(C)c1-c1ccc2ncnc(NCc3ccccc3)c2c1`: -8.92% [at 2.29 µM].
`CC(C)(C)N1C(=O)[C@H]2[C@@H]3[C@H](O)C=CC(=O)[C@H]3CC[C@H]2C1=O`: the activity, negative = inhibition is 3.18% [at 11.4 µM].
As for `COC(=O)C/C=C\[C@@H](C)[C@@H](/C=N\O[C@@H](C)c1cn([C@H](CO)Cc2ccccc2)nn1)OC`, the activity, negative = inhibition was -11.4% [at 11.4 µM] and -9% [at 11.4 µM].
Still for that read-out and setting: the same measure for `COc1ccc(/C=N\NC(=O)O)cc1`: -7.71% [at 11.4 µM]; for `CCOC(=O)N/N=C1/C[C@@H](O)[C@@H](O)[C@@H]2[C@@H]3C(=O)N(CC)C(=O)[C@H]3CC[C@H]12`: 8.47% [at 11.4 µM]; for `CCN1C(=O)[C@H]2[C@H]3[C@H](O)[C@H](O)C/C(=N/O[C@@H]4O[C@@H](COC(C)=O)[C@@H](OC(C)=O)[C@@H](OC(C)=O)[C@H]4OC(C)=O)[C@@H]3CC[C@@H]2C1=O`: 19.4% [at 11.4 µM].
Same read-out and setting: the same measure for `COc1cccc(-c2nccc(NCc3ccc(OC)cc3OC)n2)c1`: -22.3% [at 2.29 µM]; for `CO[C@@H]1COC(=O)[C@H](C)NC(=O)C/C=C\[C@@H](C)[C@@H](NS(=O)(=O)c2ccc(C)cc2)COC(=O)C/C=C\[C@@H]1C`: -0.567% [at 11.4 µM].
For the compound `O=C(Nc1nc(-c2ccccc2)cs1)c1cccc([N+](=O)[O-])c1`, the concentration at half-maximal activity (AC50) was 7.08 µM (active).
As to `O=C(Cc1ccccc1)NC(NC(=S)Nc1cc(Cl)ccc1Cl)C(Cl)(Cl)Cl` (stereo not given), the AC50 is 0.562 µM (active).
Same read-out and setting: the same measure for `O=C(Nc1ccccc1N1CCN(C(=O)c2ccccc2)CC1)c1cc(Br)ccc1Cl`: 2.51 µM (active); for `Cc1noc(NS(=O)(=O)c2ccc(N/C=C\C(=O)c3ccc4c(c3)OCO4)cc2)c1C`: 14.1 µM (active).
Consider `COc1cc2nc(N3CCN(C(=O)OCc4ccccc4)[C@H](C(=O)NC(C)(C)C)C3)nc(N)c2cc1OC`, for which the “activity, negative = inhibition” value was -9.68%.
Take `CCOC(=O)N1CCN(C(=O)c2ccc(NC(C)=O)cc2)CC1`: the “activity, negative = inhibition” value was -29.4%.
On the same count and under the same terms, as for `O=C1C[C@H]2C(=O)[C@@H]1[C@@H](C(=O)O)[C@H]2C(=O)O`, the figure is 19.5% [at 11.4 µM]; as for `O=C(Nc1ccc2ncccc2c1)Nc1ccc2ncccc2c1`, 4.23% [at 11.4 µM].
For the compound `Fc1cc2nc(-c3ccncc3)[nH]c2cc1F`, the AC50 is 7.94 µM (active).
For the compound `O=c1cc(N2CCCCC2)c(-c2ccccc2)nn1Cc1ccccc1Cl`, the AC50 – broadly, the concentration at which the activity in the assay is half-maximal – is 20 µM (active).
The same measure, in the same setting: as for `COc1cccc(Cn2c(=O)c(-c3cccs3)nc3cnc(OC)nc32)c1`, the figure is 3.16 µM (active).
Regarding `N[C@@H](Cc1c[nH]c2ccc([N+](=O)[O-])cc12)C(=O)O`, the activity, negative = inhibition was 9.84% [at 11.4 µM].
On the same count and under the same terms, as for `COc1ccc2[nH]cc(CCNc3cc(-c4cccc(C#N)c4)ncn3)c2c1`, the figure is -22.1% [at 2.29 µM].
On to `Cn1c(=O)n2n(c1=O)[C@H]1[C@H](O)[C@H]3O[C@H]3C(=O)[C@H]1CC2`, for which the activity, negative = inhibition was 7.6% [at 11.4 µM].
As for `Cc1ccc([C@@H](O)c2cnc(C)n2Cc2ccccc2)cc1`, the “activity, negative = inhibition” value was -18.2% [at 11.4 µM].
As to `O=C(Nc1ccccc1)OC[C@H](CN1CCCCC1)OC(=O)Nc1ccccc1`, the activity, negative = inhibition is -19.8% [at 25.6 µM].
On the same count and under the same terms, as for `Cn1c(=O)c2c(nc(C(=N)SCC(=O)O)n2C)n(C)c1=O`, the figure is -13.3% [at 11.4 µM]; as for `CCCN1C[C@@H](CSC)C[C@H]2c3cccc4[nH]cc(c34)C[C@@H]21`, -6.92%.
On to `Oc1ccccc1-c1nnc(-c2ccc(C(F)(F)F)cc2)o1`, for which the “activity, negative = inhibition” value was -14.7%.
As to `Cc1ccccc1-c1cc(NCc2cccnc2)ncn1`, the activity, negative = inhibition was -13% [at 2.29 µM].
In the case of `Fc1ccc(-c2cn3cc(C(F)(F)F)cc(Cl)c3n2)cc1`, the concentration at half-maximal activity (AC50) is 4.47 µM (active).
As to `CC1CCN(C(=O)Nc2ccc3nsnc3c2)CC1`, the concentration at half-maximal activity (AC50) is 15.8 µM (active).
For the compound `O=C(NC1CCCCC1)c1sc(=S)n2c1[nH]c(=O)c1ccccc12`, the half-maximal activity concentration (AC50) was 0.2 µM (active).
The same measure, in the same setting: the same measure for `C=C(CC)C(=O)c1ccc(OCC(=O)O)c(Cl)c1Cl`: 0.631 µM (active).
Take `Cc1cc(Cl)ccc1OCC(=O)NCc1ccncc1`: the concentration at half-maximal activity (AC50) is 0.794 µM (active).
Turning to `COc1cccc([C@@H]2Oc3ccc(OC)cc3/C(=N/O[C@@H](C)CN3CCCCc4nc(C)c(C)cc43)[C@@H]2O)c1`, the AC50 was 1.58 µM (active).
Regarding `COc1cccc(C(=O)N(Cc2ccccc2)Cc2cc3cc4c(cc3[nH]c2=O)OCCO4)c1`, the AC50 is 10 µM (active).
Same read-out and setting: the same measure for `COC(=O)[C@@H]1CC[C@H](C)[C@@H](c2ccc(C)cc2)N1C(=O)c1ccc(/C=N\O[C@@H](C)c2cn([C@H](CO)Cc3ccccc3)nn2)cc1`: 3.16 µM (active) and 2.51 µM (active).
Turning to `COC(=O)[C@@]1(Cc2ccccc2)[C@H]2c3cc(C(=O)N4CCCC4)n(Cc4ccc(OC)c(OC)c4)c3C[C@H]2CN1C(=O)c1ccccc1`, the AC50 is 1.26 µM (active).
